# This is a sample that favours compounds with a hit; in the whole collection about 3.8% have one here.
# ADAM17 inh: inhibitors of human ADAM17; inhibition, % at 6.95 µM; AID 720648; actives 0.83% (n = 370,000); recombinant ADAM17, EDANS/DABCYL FRET peptide cleavage;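 active = inhibition above the mean of compounds lying between control limits plus 3 SD, set per campaign, cut at about 8.5% in these data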;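 note: 0% = DMSO-only wells as the low control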
# Target sequence (P78536 215-824 limits assumed): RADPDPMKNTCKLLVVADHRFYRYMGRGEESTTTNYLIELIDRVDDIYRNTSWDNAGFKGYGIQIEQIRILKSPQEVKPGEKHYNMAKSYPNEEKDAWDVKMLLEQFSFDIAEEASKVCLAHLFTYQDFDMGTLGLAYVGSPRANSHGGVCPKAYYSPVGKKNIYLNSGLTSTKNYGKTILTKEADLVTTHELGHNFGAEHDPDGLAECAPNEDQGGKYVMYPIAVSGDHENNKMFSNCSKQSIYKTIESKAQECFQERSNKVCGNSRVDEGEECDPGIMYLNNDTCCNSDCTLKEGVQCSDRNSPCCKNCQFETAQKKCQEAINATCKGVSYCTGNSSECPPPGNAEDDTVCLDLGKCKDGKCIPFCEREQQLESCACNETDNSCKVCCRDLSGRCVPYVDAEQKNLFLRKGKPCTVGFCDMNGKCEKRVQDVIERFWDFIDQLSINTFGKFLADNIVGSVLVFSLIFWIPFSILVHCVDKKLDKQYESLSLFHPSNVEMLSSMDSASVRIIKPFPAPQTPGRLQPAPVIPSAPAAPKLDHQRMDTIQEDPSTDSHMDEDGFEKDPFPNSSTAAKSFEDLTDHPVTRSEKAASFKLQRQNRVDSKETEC
# FGF22 binding: shifts melting point of recombinant human FGF22. actives 1.5% (n = 340,000). Q9HCT0. activity (Tm shift, normalised), % at 9.99 µM. recombinant FGF22 thermal shift, SYPRO orange fluorescence; percent of sucrose octasulfate shift, DMSO zero;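 active = mean Tm shift, scaled 0 neutral to 100 positive control, at about 1.3% or above, every replicate too, limit read from the data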
# rRNA inh HTS: inhibitors of bacterial rRNA selective over humanized ribosomes. actives 1.6% (n = 350,000). GFP signal change (wild-type ribosome), % (concentration not given with the values). E. coli WT GFP vs humanized-ribosome RFP mutants, fluorescence, 24 h; stronger effect = lower value; DMSO median 0, no signal -100;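 active = significant combined selectivity score with lowered wild-type GFP, culture density cut under 30%, mutant RFP and density less affected; inactive = any of these conditions unmet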
# ADAM10 inh: inhibitors of human ADAM10 | O14672 | recombinant ADAM10, EDANS/DABCYL FRET peptide cleavage, 3 h | inhibition, % at 7 µM | actives 0.62% (n = 370,000) | AID 720582;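 active = inhibition above a per-campaign cutoff equal to the mean of compounds falling between control-based bounds plus 3 SD, cut at about 20% in these data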;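 note: 0% = DMSO wells while the 100% control is not disclosed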
# KLK7 zymogen act: activates the human kallikrein-7 zymogen. purified proKLK7, EDANS-DABCYL substrate fluorescence; 100% is mature enzyme control, 0% vehicle. P49862. actives 0.9% (n = 370,000). activation, % at 7 µM;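 active = activation above the mean of all tested compounds plus 3 SD, computed per campaign excluding outliers beyond control limits, cut at about 13% in these data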
# * marks the source's active call; other numbers are inactive results; x = no result shown.
SMILES,ADAM17 inh,FGF22 binding,rRNA inh HTS,ADAM10 inh,KLK7 zymogen act
CO[C@@H]1CN(C)C(=O)c2cc(NC(=O)CC(F)(F)F)ccc2OC[C@H](C)N(C(=O)C2CCOCC2)C[C@@H]1C,x,0,2,x,x
O=C(CCCCC(=O)OC1CCCCC1)OC1CCCCC1,-6,43*,1,-2,-1
Cn1c(SCc2ccccc2)nc(C(F)(F)F)cc1=O,0,0,-23*,-1,-1
COCCCN1CCC2(CCC(c3ccccc3)CC2)C1=O (stereo unspecified),5,x,x,9,0
CC(C)CCNC(=O)NC(=O)COC(=O)CCN=C1NS(=O)(=O)c2ccccc21,6,44*,3,-3,0
COc1cccc(C(C(=O)NC2CCCCC2)N(C(=O)c2cccs2)c2ccc3c(c2)OCO3)c1 (stereo unspecified),0,44*,9,3,0
CSc1ccc(CN2CCN(Cc3ccccc3)C(CCO)C2)cc1 (stereo unspecified),-4,43*,1,-10,0
COc1cc(NC(=O)C/C(C)=N/NC(=O)C(=O)NCCO)c(OC)cc1Cl,-3,0,-52*,-3,0
Fc1cccc(C2NN=C(c3ccccc3)S2)c1 (stereo unspecified),-1,44*,6,-6,0
N#C/C(=C(/O)COC(=O)c1ccc(O)cc1)c1nc2ccccc2[nH]1,-3,0,-5,0,0
Oc1ccc(C2C=C(c3ccc(F)cc3)Nc3ncnn32)cc1 (stereo unspecified),-59,0,-8,-156,27*
CC(=O)n1c2c(c3ccccc31)OC(N)=C(C#N)C2c1ccc(C(C)C)cc1 (stereo unspecified),-84,0,-15*,-280,-2
Cc1ccc(CN2C(=O)[C@@H]3Cc4c([nH]c5ccccc45)C(C)(C)N3C2=O)cc1,4,0,11,12,1
C[C@H]1CC=CC[C@H](c2ccc3c(c2)OCO3)NC(=O)[C@H](Cc2ccccc2)N(C)C(=O)c2ccccc2O1 (mixture of isomers),x,x,-4,x,x
COc1ccccc1NC(=S)N(CCCN(C)C)Cc1cc2cc3c(cc2[nH]c1=O)OCO3,-76,44*,12,-243,2
CCOc1ccccc1NC(=O)c1csc(C)c1C,-3,0,-31*,-4,0
O=C1CC[C@@H](O)CCN1CC[C@H](Sc1ccc(Br)cc1)c1ccccc1,1,0,-41,-1,0
Cc1cccc2nc(COc3ccc4ccccc4c3Br)cn12,2,0,-27*,7,0
COc1ccc(NC(=O)Nc2ccc3c(c2)[C@H]2C[C@H](CC(=O)N(C)C)O[C@@H](CO)[C@H]2O3)cc1,x,0,2,x,x
COC(=O)C[C@@H]1CC[C@H]2[C@@H](COC[C@H](O)CN2S(=O)(=O)c2ccccc2C)O1,x,0,-1,x,x
Cc1nn(C(C)(C)C)c(C)c1/C=N/OC(=O)Nc1ccc(Cl)cc1,-1,0,-27*,3,0
O=C(N[C@@H]1CC[C@@H](CCNC(=O)C2CCC2)O[C@H]1CO)c1ccccn1,x,0,-1,x,x
COc1cccc(S(=O)(=O)N(C)C[C@H]2OCc3ccccc3-c3ccccc3C(=O)N([C@H](C)CO)C[C@@H]2C)c1,x,0,10,x,x
CC(C)c1c(C(=O)N/N=C/c2cccnc2)nnn1-c1nonc1N,-2,0,-20*,2,0
COc1cc(/C=C(\C#N)C(=O)NCCc2ccccc2)cc(OC)c1O,2,0,-31*,3,0
SMILES,ADAM17 inh,FGF22 binding,rRNA inh HTS,ADAM10 inh,KLK7 zymogen act
CCc1ccc(O)c(-c2cc(C(=O)Nc3cccnc3)[nH]n2)c1,0,0,-37*,6,0
Nc1nc(SCC(=O)Nc2cccc(Oc3ccccc3)c2)n[nH]1,4,0,-24*,4,0
NC(=O)C1CCN(C(=O)c2cc3c(s2)CCCC3)CC1,1,43*,1,-1,1
CC(=O)N(C)c1cc([N+](=O)[O-])ccc1OCc1ccccc1,-8,0,-15,-6,0
COc1cccc(NC(=O)COC(=O)c2c(C)noc2C)c1,-3,1,4,3,0
CCCC(=O)Nc1ccc2c(c1)C(=O)N(C)C[C@H](OC)[C@H](C)CN(CC1CCCC1)[C@@H](C)CO2,x,0,-1,x,x
